Results from ChEMBL document CHEMBL4513216, “Probing the Open Global Health Chemical Diversity Library for Multistage-Active Starting Points for Next-Generation Antimalarials” (ACS Infect Dis, 2020).
In all, about 69,000 compounds went through this assay and about 8,600 (12%) showed an effect of 50% or more. The entries come from a sample that favours strong results as a whole.

What follows are molecules tested on Plasmodium berghei (assay: Screen against P. berghei liver stage (PbLuc), transformed with Luciferase, at 10uM). Details: tested at 10 uM.
Type: functional, HepG2

Row | Compound | INHIBITION [%]
1 | CCC1=N[C@@]2(CC[C@@H]3CN(Cc4ccc(F)cc4)C[C@@H]32)C(=O)N1C | 62
2 | COc1ccc(C(C)n2ccnc2-c2cc3n(n2)CCCNC3)cc1F (centres undefined) | -2.34
3 | N#Cc1ccccc1N1CCCN(C(=O)NCc2cc[nH]n2)CC1 | 10
4 | CN(C)c1ccc(C(=O)Nc2ccn(CC(N)=O)n2)cn1 | -15
5 | COC[C@]1(O)CCN(C2CCN(c3ccc(F)c(F)c3)CC2)CC1(C)C | 39.4
6 | Cc1nc(CO[C@H]2CN(C(=O)c3ccc[nH]3)[C@@H]3COC[C@H]23)cs1 | 13.1
7 | CC(C)(O)c1cn(C2CCN(C(=O)CCc3ccncc3)CC2)nn1 | 23.9
8 | CN(C)Cc1ccnc(C2CN(CCCc3ccccc3)CCO2)n1 (centres undefined) | 42.6
9 | CN(C(=O)c1ccncc1)c1nnc(C2CCOC2)s1 (centres undefined) | 1.25
10 | CC(NS(C)(=O)=O)C(=O)N(C)Cc1csc(-c2cccs2)n1 (centres undefined) | -102
11 | Cc1c(C)n(Cc2ccccn2)c2nc3c(c(N)c12)CCCC3 | 58.4
12 | CCCn1cc(S(=O)(=O)N[C@H]2CN(CC(N)=O)C[C@@H]2C2CC2)cn1 | 37.7
13 | CCN(Cc1cccs1)C(=O)c1ccc(=O)n(C)c1 | 28.7
14 | CCc1cc(N2CCC(N[C@@H]3CS(=O)(=O)C[C@H]3O)CC2)nc(N(C)C)n1 | 35.3
15 | O=C(NCCN1CCOCC1)NCc1ncc(-c2ccccc2)o1 | 2.37
16 | COc1ccc(CN2CCn3cccc3C2C)cc1F (centres undefined) | 59.4
17 | CCCn1cc(CN2CCOCC2c2[nH]ncc2C)cn1 (centres undefined) | 6.2
18 | COc1cc(F)ccc1C(C(=O)O)N(C)Cc1ccon1 (centres undefined) | -66.4
19 | Cc1csc(C2(NCCC(=O)N3CCOCC3)CCCC2)n1 | 20.9
20 | O=c1c2cn[nH]c2nc(SCCN2CCOCC2)n1-c1ccccc1 | 21.5
21 | Cc1cccc(NC(=O)Cc2cnc3n(C)c(=O)[nH]c(=O)n23)c1 | 27.5
22 | O=C(N[C@@H]1C[C@@H]2CC[C@H]1C2)C1(Oc2ccc(Cl)cc2)CCNCC1 | 9.72
23 | COc1cc(N2C[C@@H]3COC[C@@H](Cc4nnc(C)o4)[C@@H]3C2)ncn1 | 50.3
24 | CCc1nc(Cn2c(=O)n(CC)c3ccccc32)no1 | 57.3
25 | Cc1nc(N2CCCC2)nc2c1CCN(Cc1ccsc1)CC2 | 4.1
26 | COC(=O)CCNC(=O)c1cnc(Cc2ccc(F)cc2)s1 | 18.3
27 | CCCn1nccc1NC(=O)CN1CCc2c(nc(C3CC3)n2C)C1 | 5.7

Row | Compound | INHIBITION [%]
28 | O=C(c1ccccc1-c1ccccc1)N1CCOC2(CNCCOC2)C1 (centres undefined) | -16.5
29 | CCc1cn[nH]c1C1CCN(c2cc(C)c3ccc(OC)cc3n2)CC1 | 71.1
30 | COc1ccccc1OCCn1c(C)c(C)oc1=O | 48.2
31 | O=C(CNC(=O)C1CC1)NCc1ccc(Cl)s1 | -56.4
32 | COc1ccc2c(c1)CCCN2Cc1nc(C)c(C)o1 | 19.8
33 | CC(Cn1cccn1)NCc1csc2c1CCCC2 (centres undefined) | 46.6
34 | O=S(=O)(C1CC1)N1CCO[C@H]2[C@H](OCCN3CCCC3)CC[C@@H]21 | -9.67
35 | CCc1cnc2c(c1Nc1ccccc1OC)c(=O)n(C)c(=O)n2C | 15.4
36 | Cc1cc(C)n(-c2ccc(CNCc3ccc(F)c(F)c3)cn2)n1 | 13.05
37 | Cc1ccc(NC2CCN(C(=O)COCC(F)(F)F)CC2)nn1 | 53
38 | Cc1ccc(CCC(C)NC2CCN(C(N)=O)CC2)cc1 (centres undefined) | -4.15
39 | CN(C)C(=O)COCC1CN(Cc2cccs2)Cc2ncn(C)c21 (centres undefined) | -47.8
40 | CSc1ncccc1C(=O)NCCC(O)c1cccs1 (centres undefined) | 26
41 | COc1ccc(-c2cnc(N(C)C)nc2C2CN(C(C)=O)CCO2)cc1 (centres undefined) | 7.52
42 | CN(C)Cc1cccc(-c2cccnc2C(=O)NCC2CC2)c1 | 18.4
43 | Brc1ccc(CNCc2nnc3n2CCCCC3)s1 | 21.8
44 | CCO[C@H]1CN(C)C[C@@H]1NC(=O)c1cc(C)nc2ccc(C)cc12 | 28.4
45 | Cc1nc(-c2ccnc(N3CCNCC3)n2)no1 | -17
46 | Cn1ncc2c1NC(=O)CC2c1ccc(F)cc1 (centres undefined) | 3.46
47 | O=C(C1CCC1)N1C[C@@H]2CN(Cc3ccncc3)C(=O)[C@@H]2C1 | 50.3
48 | CCCN1CCC(CNC(=O)N2CCCC2c2c(C)n[nH]c2C)CC1 (centres undefined) | 24.3
49 | Cc1nnc(CN2CCC3(CCC(=O)N(C4CCC(O)CC4)C3)CC2)o1 (centres undefined) | 26
50 | Cc1cnn(CC(C)NCc2cc(=O)n3cc(C)ccc3n2)c1 (centres undefined) | -16.1
51 | O=C(c1ccccn1)N1Cc2nccn2CC(CN2CCOCC2)C1 (centres undefined) | 38.7
52 | COc1cccc2c1ccn2CC(=O)N1CCCC(C(=O)O)C1 (centres undefined) | 31.7
53 | Cn1ccnc1C(O)c1ccccc1N1CCN(CC2CCCC2)CC1 (centres undefined) | 13
54 | CC(=O)c1ccc(S(=O)(=O)NCc2cccnc2N(C)C)cc1 | 66.7
